In PubChem BioAssay (Tox21) one finds Potency and outcome data, which are given here for eight compounds.

A short description of assay [1]: qHTS assay to identify small molecule antagonists of the thyroid receptor (TR) signaling pathway - cell viability counter screen (AID 743064). Note: nearly all actives have a fitted effect of over 50% in size. Note: potency is the fitted concentration of half-maximal effect. A digest of the protocol:
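In-well cytotoxicity read by CellTiter-Fluor (30 min, 37 C) following 23.5 h exposure of GH3 cells bearing a TRE-luciferase sensor. Compounds were added alongside 1 nM (final) T3 to drive TR transactivation.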
In general terms: Quantitative high-throughput screening tests each substance at several concentrations.

Assay [2] in a line: qHTS assay to identify small molecule antagonists of the thyroid receptor (TR) signaling pathway (AID 743065). Note: nearly all actives have a fitted effect of over 55% in size. Note: potency is the fitted concentration of half-maximal effect. Summed up:
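GH3.TRE-Luc rat pituitary cells carrying two TR response elements driving luciferase were plated for 4 h, given compound plus 1 nM T3 (final), and incubated 23.5 h at 37 C. ONE-Glo luminescence measured reporter inhibition; CellTiter-Fluor fluorescence tracked cytotoxicity.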

Assay [3] concerns thyroid hormone receptor (rat, GH3 cells). Kind of assay: qHTS assay to identify small molecule agonists of the thyroid receptor (TR) signaling pathway (AID 743066; calls by dose curve).
The nature of assay [4]: qHTS assay to identify small molecule antagonists of the estrogen receptor alpha (ER-alpha) signaling pathway - cell viability counter screen (AID 743074; calls by dose curve;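 note: HEK293 cells carrying ER-alpha-UAS-bla reporter stimulated with 17beta-estradiol; nearly all actives have a fitted effect of over 45% in size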; note: potency is the fitted concentration of half-maximal effect).
The nature of assay [5]: qHTS assay to identify small molecule antagonists of the estrogen receptor alpha (ER-alpha) signaling pathway using the BG1 cell line - cell viability counter screen (AID 743081).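 Note: compound given together with 17beta-estradiol as the ER stimulus; nearly all actives have a fitted effect of over 45% in size.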 Note: potency is the fitted concentration of half-maximal effect.
Assay [6] is described as follows: qHTS assay to identify small molecule that activate the aryl hydrocarbon receptor (AhR) signaling pathway - cell viability counter screen (AID 743086). Note: nearly all actives have a fitted effect of over 45% in size. Note: potency is the fitted concentration of half-maximal effect. A digest of the protocol: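 HepG2-AhR-luc (HG2L7.5c1) cells, 4000/well, were preincubated 5 h at 37C, exposed to compound in qHTS format for 24 hr at 37C, then given CellTiter-Fluor for 30 min; viability was read as fluorescence in the reporter wells.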

Assay [7] is described as follows: qHTS assay to identify small molecule antagonists of the peroxisome proliferator-activated receptor gamma (PPARg) signaling pathway - cell viability counter screen (AID 743194). Note: nearly all actives have a fitted effect of over 55% in size. A digest of the protocol: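 PPARg-UAS-bla HEK293H cells were plated, rested 5 h at 37 C, then treated with compounds plus rosiglitazone (50 nM final) for 17 h at 37 C; viability was then read by CellTiter-Glo luminescence after 30 min at room temperature.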

A short description of assay [8]: qHTS assay for small molecule agonists of the antioxidant response element (ARE) signaling pathway (AID 743202; active = well fitted activation curve with a large enough effect in the signal ratio in the repeat runs, not every such curve was filed as active; the % refers to the signal ratio; note: potency is the fitted concentration of half-maximal effect). Summed up:
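Compounds delivered in DMSO to ARE-bla HepG2 cells (2,000 cells/well, pre-incubated 5 h) and left 16 h at 37 C. LiveBLAzer B/G FRET substrate then added for 2 h at RT before fluorescence reading.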

A short description of assay [9]: qHTS assay for small molecule agonists of the antioxidant response element (ARE) signaling pathway - cell viability counter screen (AID 743203; calls by dose curve; note: nearly all actives have a fitted effect of over 55% in size). A digest of the protocol: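 HepG2 cells carrying ARE-driven beta-lactamase; 2,000 cells/well; 5 hrs plating; compound pinned from DMSO; 16 hrs 37C/5% CO2; CellTiter-Glo added; 30 min RT; luminescence.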
A short description of assay [10]: qHTS assay for small molecule activators of the heat shock response signaling pathway - cell viability counter screen (AID 743209). Note: nearly all actives have a fitted effect of over 50% in size. Summed up: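 Luminescence from CellTiter-Glo, added after the beta-lactamase FRET read, gave the viability signal. Cells were HSE-bla HeLa treated with DMSO-dissolved compounds for 5 h at 37 C following overnight plating.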
A short description of assay [11]: qHTS assay for small molecule activators of the heat shock response signaling pathway (AID 743210; active = well fitted activation curve with a large enough effect in the signal ratio in the repeat runs, with a control signal flat, not every such curve was filed as active; the % refers to the signal ratio;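 note: HeLa cells with beta-lactamase reporter driven by heat shock elements; series mostly up to about 63 µM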). A digest of the protocol:
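Reporter gene assay: HeLa cells stably bearing an HSE-bla construct, compound treatment 5 h at 37 C, LiveBLAzer substrate 2.5 h at RT, fluorescence intensity.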

Another assay addresses Aromatase (Homo sapiens) (UniProt P11511). Kind of assay: qHTS assay to identify aromatase inhibitors (AID 743083). Note: nearly all actives have a fitted effect of over 55% in size. Note: potency is the fitted concentration of half-maximal effect.
Assay [12] in a line: qHTS assay to identify aromatase inhibitors - cell viability counter screen (AID 743084). Note: potency is the fitted concentration of half-maximal effect.
Assay [13] addresses Aryl hydrocarbon receptor (Homo sapiens) (UniProt P35869). Kind of assay: qHTS assay to identify small molecule that activate the aryl hydrocarbon receptor (AhR) signaling pathway (AID 743085).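 For activation: HG2L7.5c1 human HepG2 liver cells with stably integrated DRE-driven firefly reporter; series mostly up to about 70 µM.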 Note: nearly all actives have a fitted effect of over 15% in size. Note: potency is the fitted concentration of half-maximal effect. Summed up:
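Luminescence (ONE-Glo) from a dioxin-responsive-element luciferase reporter in HG2L7.5c1 HepG2 cells after 24 hr compound exposure at 37C; viability measured by CellTiter-Fluor fluorescence beforehand.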

In assay [14] the target is Peroxisome proliferator-activated receptor gamma (Homo sapiens) (UniProt P37231). Kind of assay: qHTS assay to identify small molecule agonists of the peroxisome proliferator-activated receptor gamma (PPARg) signaling pathway (AID 743094; active = well fitted activation curve with a large enough effect in the signal ratio in the repeat runs, not every such curve was filed as active; the % refers to the signal ratio). Summed up:
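Beta-lactamase FRET fluorescence was the read-out after a 1 h room-temperature substrate step, following 17 h compound treatment at 37C of HEK293H cells expressing a UAS-driven bla reporter responsive to PPARg.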

Assay [15] shares this target. Kind of assay: qHTS assay to identify small molecule antagonists of the peroxisome proliferator-activated receptor gamma (PPARg) signaling pathway (AID 743191; calls by dose curve; note: series mostly up to about 63 µM; nearly all actives have a fitted effect of over 30% in size). Summed up: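 GeneBLAzer PPARg UAS-bla HEK293H cells carrying a UAS-driven beta-lactamase reporter were plated at 3000 cells/well, preincubated 5 h at 37C, then given compound for 17 h at 37C; LiveBLAzer B/G FRET substrate was read after 1 h at room temperature.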

The target in assay [16] is Estrogen receptor (Homo sapiens) (UniProt P03372). Kind of assay: qHTS assay to identify small molecule antagonists of the estrogen receptor alpha (ER-alpha) signaling pathway (AID 743069; active = well fitted curve in the direction sought with a large enough effect in the signal ratio in the repeat runs, not every such curve was filed as active; the % refers to the signal ratio). Summed up: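 Estradiol-stimulated ER-alpha-UAS-bla HEK293 cells, 18 hr compound exposure at 37C. LiveBLAzer B/G substrate, 2 hr RT, fluorescence read.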
Assay [17] shares this target. Kind of assay: qHTS assay to identify small molecule agonists of the estrogen receptor alpha (ER-alpha) signaling pathway (AID 743075; calls by dose curve;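 note: HEK293 GripTite cells with ER-alpha and UAS-driven beta-lactamase reporter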).
Assay [18] in a line: qHTS assay to identify small molecule antagonists of the estrogen receptor alpha (ER-alpha) signaling pathway using the BG1 cell line (AID 743080; calls by dose curve;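 note: BG1 cells stimulated with 17beta-estradiol alongside compound; series mostly up to about 70 µM; nearly all actives have a fitted effect of over 25% in size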). Summed up:
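Quantitative HTS on the Tox21 10K library: BG1 cells with endogenous ER-alpha and ERE-luciferase reporter, 17beta-estradiol stimulation, 21.5 h compound exposure, luminescence endpoint with parallel fluorescence cytotoxicity counter-read.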

Several values for one entry are separate records, joined by “and”; a condition that tells them apart may be missing. Equal entries are not always repeated. Inconclusive results are not listed. Activity calls are given as the source filed them. Unless noted, calls come from the whole dose curve; as a rule, active = well fitted curve in the direction sought with a large enough effect in the repeat runs; inconclusive = weak or mixed curves; inactive = no such curve, though single readings can be large; an effect the other way counts as inactive or inconclusive.

Chain of Aromatase (Homo sapiens) (P11511 whole entry, looked up): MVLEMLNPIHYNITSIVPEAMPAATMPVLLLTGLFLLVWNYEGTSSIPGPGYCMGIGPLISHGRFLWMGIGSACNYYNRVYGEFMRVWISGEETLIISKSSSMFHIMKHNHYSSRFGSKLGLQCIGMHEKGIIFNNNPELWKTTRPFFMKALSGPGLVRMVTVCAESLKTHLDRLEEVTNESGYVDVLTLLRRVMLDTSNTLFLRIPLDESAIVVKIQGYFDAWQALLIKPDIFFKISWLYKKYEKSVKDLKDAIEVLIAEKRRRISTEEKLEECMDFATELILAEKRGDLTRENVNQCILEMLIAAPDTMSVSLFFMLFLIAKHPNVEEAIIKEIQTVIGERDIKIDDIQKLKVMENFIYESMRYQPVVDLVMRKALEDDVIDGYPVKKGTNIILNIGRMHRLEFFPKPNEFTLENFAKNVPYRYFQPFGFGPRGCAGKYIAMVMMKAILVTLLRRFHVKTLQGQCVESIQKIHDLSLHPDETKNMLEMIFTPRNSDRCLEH
Chain of Peroxisome proliferator-activated receptor gamma (Homo sapiens) (P37231 whole entry, looked up): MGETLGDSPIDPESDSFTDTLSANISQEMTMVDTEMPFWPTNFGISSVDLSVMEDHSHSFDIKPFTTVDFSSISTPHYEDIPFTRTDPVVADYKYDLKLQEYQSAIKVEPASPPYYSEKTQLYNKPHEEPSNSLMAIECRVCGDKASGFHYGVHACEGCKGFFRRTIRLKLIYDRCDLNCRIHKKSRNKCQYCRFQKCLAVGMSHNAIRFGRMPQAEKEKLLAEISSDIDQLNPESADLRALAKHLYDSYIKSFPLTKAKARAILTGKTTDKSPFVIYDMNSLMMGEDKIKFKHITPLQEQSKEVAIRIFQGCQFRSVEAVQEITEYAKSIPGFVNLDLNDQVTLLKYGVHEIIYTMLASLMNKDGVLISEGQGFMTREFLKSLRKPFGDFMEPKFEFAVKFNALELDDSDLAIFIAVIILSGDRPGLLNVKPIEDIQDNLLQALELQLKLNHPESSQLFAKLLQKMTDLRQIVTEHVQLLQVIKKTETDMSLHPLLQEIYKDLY
Chain of Aryl hydrocarbon receptor (Homo sapiens) (P35869 whole entry, looked up): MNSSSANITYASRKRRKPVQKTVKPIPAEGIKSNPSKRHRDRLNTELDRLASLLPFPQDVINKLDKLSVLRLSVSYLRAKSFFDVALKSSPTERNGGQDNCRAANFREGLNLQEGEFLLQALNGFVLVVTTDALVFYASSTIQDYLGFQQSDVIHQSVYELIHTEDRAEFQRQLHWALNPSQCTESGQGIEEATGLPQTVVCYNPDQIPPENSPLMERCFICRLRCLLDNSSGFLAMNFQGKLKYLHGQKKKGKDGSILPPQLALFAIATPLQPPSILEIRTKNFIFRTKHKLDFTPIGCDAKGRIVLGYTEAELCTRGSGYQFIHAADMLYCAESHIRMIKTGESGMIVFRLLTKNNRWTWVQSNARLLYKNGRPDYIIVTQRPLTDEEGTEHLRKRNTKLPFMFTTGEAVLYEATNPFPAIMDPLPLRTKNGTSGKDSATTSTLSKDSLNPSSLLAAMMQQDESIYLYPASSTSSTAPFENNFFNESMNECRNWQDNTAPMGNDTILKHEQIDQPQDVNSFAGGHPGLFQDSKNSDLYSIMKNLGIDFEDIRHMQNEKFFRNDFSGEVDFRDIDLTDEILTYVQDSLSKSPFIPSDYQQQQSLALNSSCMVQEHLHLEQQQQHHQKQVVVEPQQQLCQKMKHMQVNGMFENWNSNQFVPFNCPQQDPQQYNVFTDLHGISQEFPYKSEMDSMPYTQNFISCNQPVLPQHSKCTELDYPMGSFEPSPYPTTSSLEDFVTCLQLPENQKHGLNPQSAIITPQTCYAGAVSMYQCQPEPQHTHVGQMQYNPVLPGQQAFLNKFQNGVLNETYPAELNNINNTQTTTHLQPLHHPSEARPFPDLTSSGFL
Chain of Estrogen receptor (Homo sapiens) (P03372 whole entry, looked up): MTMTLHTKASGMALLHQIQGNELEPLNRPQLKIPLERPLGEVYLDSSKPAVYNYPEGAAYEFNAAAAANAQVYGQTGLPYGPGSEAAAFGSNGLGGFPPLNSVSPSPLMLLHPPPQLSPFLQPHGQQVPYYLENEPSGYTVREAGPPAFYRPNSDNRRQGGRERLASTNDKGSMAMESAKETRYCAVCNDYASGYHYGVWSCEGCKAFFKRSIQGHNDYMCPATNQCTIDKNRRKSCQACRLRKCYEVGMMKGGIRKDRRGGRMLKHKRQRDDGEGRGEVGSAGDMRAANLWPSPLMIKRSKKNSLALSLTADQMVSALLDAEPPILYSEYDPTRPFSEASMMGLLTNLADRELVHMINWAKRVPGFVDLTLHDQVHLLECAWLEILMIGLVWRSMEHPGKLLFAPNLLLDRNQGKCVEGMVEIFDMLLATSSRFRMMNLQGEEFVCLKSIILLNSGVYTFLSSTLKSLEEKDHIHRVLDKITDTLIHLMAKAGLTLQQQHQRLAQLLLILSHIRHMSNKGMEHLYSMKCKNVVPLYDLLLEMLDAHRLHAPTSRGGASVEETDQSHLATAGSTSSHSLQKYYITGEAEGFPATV

Regarding `Cc1cc(-n2nc3ccc(Cl)cc3n2)c(O)c(C(C)(C)C)c1`, the Potency entry in assay [1], in assay [2], in assay [4], in [5], in assay [6] and in [7] was “inactive” each time. For the same compound, the Potency result in assay [8], in [9], in assay [10] and in assay [11] was “inactive” throughout. The result in assay [3] was inactive.

For `CCCC(=O)OC(C)(C)Cc1ccccc1`, the Potency entry (in assay [1]; in assay [2]; in assay [4]; in assay [5]; with Aromatase (Homo sapiens); in assay [12]) was “inactive” throughout. The Potency result in assay [13], in [6], in assay [7], in assay [8], in [10] and in [11] was “inactive” each time. Further, the result in [3] was inactive.

For the compound `O=C(O)CCN(C1(C(=O)NO)CCCC1)S(=O)(=O)c1ccc(Oc2ccc(F)cc2)cc1`, the Potency entry (in assay [1]; in assay [2]; in [4]; in [5]; with Aromatase (Homo sapiens); in assay [12]) was “inactive” each time. In addition, the Potency result in assay [13], in assay [6], in assay [14], in assay [15], in [9] and in assay [10] was “inactive” each time. For the same compound, in assay [11], the Potency result was “inactive”. Moreover, the call in [3] was inactive.

On to `O=C(Nc1ccc2c(O)c(N=Nc3ccc(N=Nc4ccc(S(=O)(=O)O)cc4)cc3)c(S(=O)(=O)O)cc2c1)c1ccccc1`, for which the Potency in assay [1] was 30.6 µM (active); in assay [5] it was 27.3 µM (active); in [12], 8.63 µM (active); in [6], 19.3 µM (active). Moreover, in [3], the outcome was inactive. Also, the Potency result in [16], in assay [4], in assay [17], in assay [13], in assay [14] and in assay [15] was “inactive” in each case. Besides, the Potency entry in assay [7], in assay [9], in assay [10] and in [11] was “inactive” throughout.

Regarding `CN1CCN2c3ccccc3Cc3ccccc3C2C1` (configuration not stated), the Potency in [1] is 26.6 µM (active); in [2], 23.7 µM (active); in [4], 23.9 µM (active); in assay [5], 26.6 µM (active). Besides, the Potency entry (in assay [17]; in the assay with Aromatase (Homo sapiens); in assay [12]; in assay [13]; in assay [6]; in [14]) was “inactive” each time. In addition, the Potency entry in [7], in assay [9], in assay [10] and in assay [11] was “inactive” throughout.

For `Nc1ccc(NCCO)c([N+](=O)[O-])c1`, the Potency in assay [1] was 54.5 µM (active); in assay [13], 15.4 µM (active). Besides, the result in assay [3] was inactive. Also, the Potency result (in assay [4]; with Aromatase (Homo sapiens); in assay [14]; in assay [15]; in assay [7]; in assay [10]) was “inactive” in each case. The Potency result in assay [11] was “inactive”.

As for `O=c1c(O)c(-c2ccc(O)cc2O)oc2cc(O)cc(O)c12`, the Potency result (in assay [1]; in assay [4]; in assay [17]; in assay [18]; in assay [5]; with Aromatase (Homo sapiens)) was “inactive” in each case. Further, the Potency result in assay [13], in assay [14], in assay [7], in assay [9] and in assay [10] was “inactive” throughout. In assay [3], the compound was called inactive.

`Oc1ccccc1O`: the Potency in [1] is 17.4 µM (active) and 15.4 µM (active); in [2], 43.8 µM (active) and 43.3 µM (active); with Aromatase (Homo sapiens), 27.6 µM (active); in assay [12], 31 µM (active); in assay [8], 30.6 µM (active). For the same compound, the call in assay [3] was inactive. Also, the Potency result in assay [5], in assay [6], in [14], in assay [15], in assay [7] and in [10] was “inactive” in each case. The Potency result in [11] is “inactive”.
